PubChem BioAssay
“And” between values parts separate entries of the source, which are not always exact repeats. Identical values can stand only once. Inconclusive results are not listed. The source made the active and inactive calls.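 The calls were made as follows, unless noted: active = GFP signal above the screen-wide mean plus 3 SD, that is over about 124.5% of the solvent control; inconclusive = no reading because the compound's own fluorescence disturbed strain identification; inactive = the rest.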

Assay: modulators of LAP4-GFP expression in yeast, primary screen, S. cerevisiae, multiplex flow cytometry (AID 1873;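 active = GFP signal, as percent of the solvent control, above the screen mean plus 3 SD, about 149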)
Conditions: 3 h, at 10 µM, stronger effect = higher value

GFP response vs DMSO, inactive:
CCCCCCCC(=O)OCC(O)CO (centres undefined) 92.7%
S=C(c1ccc2c(c1)OCO2)N1CCCCC1 105%
COc1cc2cc(C)nc(Cc3cccc4ccccc34)c2cc1OC 82.3%
CCn1cc(C(=O)O)c(=O)c2ccc(C)nc21 93.7%
c1coc(-c2nnc3n2C2(CCCC2)Cc2ccccc2-3)c1 82.5%
COc1ccc(Cc2noc(CN(C)CCN3CCc4ccccc4C3)n2)cc1OC 91.4%
CC1(C)c2ccccc2N2CC(=O)NC21/C=C/c1ccco1 (centres undefined) 100%
CC12CC(c3ccccc3O1)C(C(=O)N1CCOCC1)C(=O)N2 (centres undefined) 85.2%
O=C1CC(c2ccc(OCCCCCOc3ccc(C4CC(=O)NC4=O)cc3)cc2)C(=O)N1 (centres undefined) 82.8%
O=c1[nH]c(=O)n(C2CCCO2)cc1F (centres undefined) 81.4%
NC(N)=NC(=O)Cc1c(Cl)cccc1Cl 99.9%
CCOC(=O)Cn1c(C)cc(=O)c2ccccc21 117%
Cc1ccc(C(=O)Nc2ccccc2C(=O)NC(C(=O)O)C(C)C)cc1 (centres undefined) 115%
Cc1cc(O)c2/c(=N\N)c(-c3csc(C)n3)coc2c1 106%
O=C(CN1C(=O)/C(=C/c2cccc(Br)c2)SC1=S)Nc1cccnc1 109%
COc1ccc2[nH]c(CN3CCN(CC(C)C)C(CCO)C3)c(C)c2c1 (centres undefined) 105%
CC[N+](C)(C)c1cccc(O)c1 97.3%
COc1cccc2c(=O)c(C/C=C(/C)Cl)c(C)[nH]c12 131%
O=C(N/N=C/c1ccc([N+](=O)[O-])o1)c1ccc(O)cc1 77.6%
CC(=O)N1CCn2c3c(c4cc(C)ccc42)CCCC31 (centres undefined) 123%
Cc1ccc(CN2CCN(CCCc3ccccc3)CC2CCO)cc1 (centres undefined) 97.3%
CCC(C(=O)Nc1ccc2c(c1)OCCO2)c1ccccc1 (centres undefined) 113%
CN(C)CCC=C1c2ccccc2CCc2ccccc21 113%
CN(C)c1ccc(CNCCC(Cc2ccccc2)c2ccco2)cc1 (centres undefined) 89.4%

Assay: modulators of AGP1-GFP expression in yeast TOR pathway, primary screen, cell-based, multiplex flow cytometry, S. cerevisiae (AID 1887);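 also: AGP1-GFP fusion strain of S. cerevisiae within a five-strain barcoded multiplex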
Conditions: 3 h, at 10 µM, stronger effect = higher value

GFP response, % of DMSO, inactive:
COc1cc(C2NCCc3c2[nH]c2ccccc32)ccc1OC(C)C (centres undefined) 104%
O=C(CSCc1ccccc1)NCCCN1CCOCC1 107%
O=C(N1CCCCC1)C1(c2ccccc2)CCOCC1 103%
CCCC(=O)O[C@]1(C(=O)COC(C)=O)CC[C@H]2[C@@H]3C[C@H](F)C4=CC(=O)C=C[C@]4(C)[C@@]3(F)[C@@H](O)C[C@@]21C 103%
O=c1ccc2c(o1)/C(=C/C=C(Cl)Cl)CCC2 84%
COc1cc(Cc2cnc(N)nc2N)cc(OC)c1OC 96.4% and 102%
O=C(CC(NC(=O)OCc1ccccc1)C(=O)O)OCc1ccccc1 (centres undefined) 99.5%
O=c1c(-c2ccccc2)c(O)c2cccc3c2n1CCC3 103%
O=C(O)C1CCN(C(=O)COc2ccc3c4c(c(=O)oc3c2)CCC4)CC1 110%
CCOC(=O)c1cccc(P(C)(C)=O)c1 104%
O=C(O)c1cc2cc(F)ccc2[nH]1 102%
O=C(O)c1ccccc1C(=O)OCCCCOC(=O)c1ccccc1C(=O)O 98.6%
Cn1nc(-c2ccc(Cl)cc2)nc2c(=O)n(C)c(=O)nc1-2 76.7%
O=c1[nH]c(=O)n([C@H]2C[C@H](O)[C@@H](CO)O2)cc1C(F)(F)F 94.8%
COc1ccc(-c2cc(C(=O)N3CCOCC3)c3cc(C)ccc3n2)cc1 107%
Cc1ccc2c(c1)c1c3n2CCCN(Cc2ccccc2)C3CCC1 (centres undefined) 92.5%
CCCCCCCC(=O)OCC(O)CO (centres undefined) 90.3%
S=C(c1ccc2c(c1)OCO2)N1CCCCC1 106%
COc1cc2cc(C)nc(Cc3cccc4ccccc34)c2cc1OC 97.7%
CCn1cc(C(=O)O)c(=O)c2ccc(C)nc21 106%
c1coc(-c2nnc3n2C2(CCCC2)Cc2ccccc2-3)c1 91.5%
COc1ccc(Cc2noc(CN(C)CCN3CCc4ccccc4C3)n2)cc1OC 103%
CC1(C)c2ccccc2N2CC(=O)NC21/C=C/c1ccco1 (centres undefined) 96.2%
CC12CC(c3ccccc3O1)C(C(=O)N1CCOCC1)C(=O)N2 (centres undefined) 101%
O=C1CC(c2ccc(OCCCCCOc3ccc(C4CC(=O)NC4=O)cc3)cc2)C(=O)N1 (centres undefined) 92.9%
O=c1[nH]c(=O)n(C2CCCO2)cc1F (centres undefined) 95.6%
NC(N)=NC(=O)Cc1c(Cl)cccc1Cl 101%
CCOC(=O)Cn1c(C)cc(=O)c2ccccc21 103%
Cc1ccc(C(=O)Nc2ccccc2C(=O)NC(C(=O)O)C(C)C)cc1 (centres undefined) 101%
Cc1cc(O)c2/c(=N\N)c(-c3csc(C)n3)coc2c1 110%
O=C(CN1C(=O)/C(=C/c2cccc(Br)c2)SC1=S)Nc1cccnc1 109%
COc1ccc2[nH]c(CN3CCN(CC(C)C)C(CCO)C3)c(C)c2c1 (centres undefined) 98%
CC[N+](C)(C)c1cccc(O)c1 102%
COc1cccc2c(=O)c(C/C=C(/C)Cl)c(C)[nH]c12 108%
O=C(N/N=C/c1ccc([N+](=O)[O-])o1)c1ccc(O)cc1 97.5%
CC(=O)N1CCn2c3c(c4cc(C)ccc42)CCCC31 (centres undefined) 111%
Cc1ccc(CN2CCN(CCCc3ccccc3)CC2CCO)cc1 (centres undefined) 104%
CCC(C(=O)Nc1ccc2c(c1)OCCO2)c1ccccc1 (centres undefined) 110%
CN(C)CCC=C1c2ccccc2CCc2ccccc21 95.4%
CN(C)c1ccc(CNCCC(Cc2ccccc2)c2ccco2)cc1 (centres undefined) 101%
